Compound activity from PubChem.
Most compounds without a hit are left out; they make up all but 3.8% or so of the library.
GALK inh: qHTS Assay for Inhibitors of Human Galactokinase (GALK): NCGC Sytravon Library Screen | P51570 | recombinant GALK, Kinase-Glo ATP luminescence, 1 h | Potency, µM (doses to about 57.5 µM), for inactives: top-dose activity, negative = inhibition, most hits filed as inhibitors | 44,000 tested, under 10 active | AID 1347072, 2019;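 further: plate controls were full GALK reaction for no effect and reaction lacking GALK for full effect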
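Reactions with and without enzyme served as controls. GALK at 5 nM phosphorylates 100 uM galactose using 35 uM ATP (HEPES pH 8.0, Mg2+) for 1 h at RT, with luminescence read 10 min after adding Kinase-Glo Plus.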
NTMT1 inhibitor: Primary qHTS for Inhibitors of N-terminal methyltransferase 1 (NTMT1): MTaseGlo Assay. NTMT1 MTase-Glo SAH luminescence, purified enzyme. Potency, µM (doses to about 114 µM), for the others: at the highest dose activity change, negative = inhibition, usual class: inhibitors. hit rate 2.5% among 59,000;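 further: potency means the concentration at half of the fitted maximal effect; plate controls were DMSO vehicle for no effect and no enzyme for full effect; nearly all actives have a fitted effect of over 65% in size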
TSG101-PTAP inh: qHTS Validation Assay for Inhibitors of HIV-1 Budding by Blocking the Interaction of PTAP/TSG101: Sytravon Library Screen; Potency, µM (top dose mostly 115 µM), hits mostly inhibitors; Fluorescence polarization, FITC-PTAP peptide/Tsg101, 20 min; 44,000 tested, under 10 active; Tumor susceptibility gene 101 protein (Homo sapiens), Q99816; further: potency means the concentration at half of the fitted maximal effect; 0% is about no effect
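qHTS FP binding, 20 min r.t.: 10 uM Tsg101 domain + 50 nM FITC-PTAP peptide, pH 7.5 HEPES buffer with TCEP and EDTA.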
SKOV3 invasion: Primary qHTS assay for Inhibitors of ovarian cancer metastasis using an organotypic tumor microenvironment (TME) model. SKOV3ip1-GFP adhesion/invasion on 3D omental model, fluorescence. Potency, µM (series often up to 45.8 µM), for the others: top-dose activity change, negative = inhibition, hits mostly inhibitors. hit rate 0.1% among 46,000. AID 1963576, 2024;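 further: potency means the concentration at half of the fitted maximal effect; plate controls were DMSO wells for no effect and tomatine positive control wells for full effect; nearly all actives have a fitted effect of over 65% in size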
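Primary human omental fibroblast/mesothelial 3D culture pre-formed 48 h. SKOV3ip1-GFP cells added with compounds (0.36-46 umol/L), incubated 2 h RT/16 h 37 C, fixed; GFP cells quantified at 488/509 nm.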
GPR32 ag: qHTS for Agonists of Human Resolvin D1 Receptor DRV1; CHO-K1 GPR32 beta-arrestin PathHunter luminescence, 90 min; zero percent set by DMSO-only wells; activation, % at 76.9 µM; hit rate 2.5% among 48,000; AID 1346428, 2018;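 active means activation of at least 60% and not above a set upper limit, about 1 call in 100 departs from these limits; inconclusive means activation of 40% to 60%, or above that upper limit; inactive means activation under 40%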; further: 0% is about no effect
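PathHunter enzyme-fragment complementation, CHO-K1 GPR32 stable line; 2,500 cells/well, overnight attach; cpd 90 min 37 °C 5% CO2; detection reagent 1 h RT; chemiluminescence. DMSO = EC0.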
B2AR arrestin ag: qHTS assay of beta-arrestin-biased ligands of beta2-adrenergic receptor: NCGC Sytravon Library Screen; Potency, µM (series often up to 46.1 µM), actives largely listed as activators; Beta-2 adrenergic receptor (Homo sapiens), P07550; 44,000 tested, under 10 active; HTLA Tango cells, beta-arrestin recruitment, luciferase luminescence, 18 h;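 further: potency means the concentration at half of the fitted maximal effect; 0% = DMSO and full agonism = EC100 isoproterenol or metaproterenol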
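Tango cells (recombinant beta2-AR, beta-arrestin, tTA-driven luciferase), 1500/well in DMEM 1% FBS, treated 18 h at 37 °C with compounds up to 46 µM; luciferin mix added, luminescence read after 15 min; %activity curves fitted and curve-classed.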
Sfp PPTase inh: qHTS Assay for Inhibitos of Bacillus subtilis Sfp phosphopantetheinyl transferase (PPTase): Chemistry Optimization Followup | shares compounds with NTMT1 inhibitor | purified Sfp PPTase enzyme activity, qHTS | Potency, µM (series often up to 114 µM), inactives show top-dose activity change, negative = inhibition, hits mostly inhibitors | hit rate 78% among 230 | AID 540350, 2011
Bsub HM489 growth: qHTS for Inhibitos of Bacillus subtilis Sfp phosphopantetheinyl transferase (PPTase): Chemistry Optimization Followup in B. Subtilis HM489 | AID 540353, 2011 | B. subtilis HM489 (acpS-) growth, BacTiter-Glo, 5 h | shares compounds with NTMT1 inhibitor | hit rate 50% among 220 | Potency, µM (series often up to 114 µM), for inactives: at the top dose activity change, negative = inhibition, actives largely listed as inhibitors
Sfp gel opt: Gel-Based Assay for Inhibitos of Bacillus subtilis Sfp phosphopantetheinyl transferase (PPTase): Chemistry Optimization Followup; shares compounds with NTMT1 inhibitor; Potency, µM (titrated, usually from 250 µM), for the others: at the top dose activity change, negative = inhibition, hits mostly inhibitors; purified Sfp PPTase, gel-based product detection; hit rate 54% among 220
Sfp inh gel: qHTS Assay for Inhibitors of Bacillus subtilis Sfp phosphopantetheinyl transferase (PPTase): Gel Based Assay; shares compounds with NTMT1 inhibitor; AID 602362, 2012; hit rate 90% among 45; Potency, µM (doses to about 250 µM), inactives show at the highest dose activity change, negative = inhibition, actives largely listed as inhibitors; purified Sfp PPTase, gel-based product detection
Sfp SAR2: qHTS Assay for Inhibitors of Bacillus subtilis Sfp phosphopantetheinyl transferase (PPTase): SAR Round 2; AID 602370, 2012; hit rate 87% among 230; shares compounds with NTMT1 inhibitor; Potency, µM (doses to about 57.1 µM), for inactives: at the highest dose activity change, negative = inhibition, usual class: inhibitors; purified Sfp enzyme, PPTase activity, qHTS
hGST A1-1 inh: qHTS Assay for Inhibitors of Bacillus subtilis Sfp phosphopantetheinyl transferase (PPTase): SAR in hGST A1-1 | shares compounds with NTMT1 inhibitor | hGST A1-1 enzyme activity counter-screen, qHTS | Potency, µM (doses to about 114 µM), for inactives: top-dose activity change, negative = inhibition, most hits filed as inhibitors | 55 tested, under 10 active
HSD17B4 counter: Extended Characterization of HPGD Inhibitors: Counterscreen Against HSD17b4; shares compounds with NTMT1 inhibitor; purified HSD17B4, estradiol/NAD+, NADH fluorescence; Potency, µM (series often up to 57.1 µM), inactives show at the highest dose activity change, negative = inhibition, hits mostly inhibitors; hit rate 10% among 230; AID 743187, 2013
ALDH1A1 counter: Extended Characterization of HPGD Inhibitors: Counterscreen Against ALDH1A1; Potency, µM (titrated, usually from 57.1 µM), for inactives: top-dose activity change, negative = inhibition, hits mostly inhibitors; hit rate 93% among 230; shares compounds with NTMT1 inhibitor; AID 743195, 2013; recombinant ALDH1A1, NADH fluorescence, propionaldehyde/NAD+
Target sequence (P00352 whole entry, looked up): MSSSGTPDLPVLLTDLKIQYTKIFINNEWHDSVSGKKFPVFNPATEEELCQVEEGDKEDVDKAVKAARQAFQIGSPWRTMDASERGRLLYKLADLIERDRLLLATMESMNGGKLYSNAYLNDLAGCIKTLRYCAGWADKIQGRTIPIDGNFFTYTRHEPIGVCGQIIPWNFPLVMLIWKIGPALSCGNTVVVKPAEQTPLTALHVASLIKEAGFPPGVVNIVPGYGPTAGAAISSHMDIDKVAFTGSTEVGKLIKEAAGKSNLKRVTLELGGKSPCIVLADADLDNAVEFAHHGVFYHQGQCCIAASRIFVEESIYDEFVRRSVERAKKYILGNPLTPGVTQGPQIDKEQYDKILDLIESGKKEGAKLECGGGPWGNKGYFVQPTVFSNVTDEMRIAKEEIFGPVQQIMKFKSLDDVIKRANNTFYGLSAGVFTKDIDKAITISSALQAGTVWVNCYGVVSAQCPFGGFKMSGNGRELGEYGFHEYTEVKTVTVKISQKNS
* = called active by the depositor. Unless noted, the call rests on the fitted dose curve; in most records, active means well fitted curve in the direction sought with a large enough effect; inconclusive means small, poorly fitted or top-dose-only effect, or another doubt; inactive means no such curve, though single readings can be large; an effect the other way counts as inactive or inconclusive.

What do the screens show for `COc1cccc(NC(=S)N2CCN(c3cccc(C(F)(F)F)n3)CC2)n1`?
NTMT1 inhibitor: inconclusive; Sfp PPTase inh: inconclusive; Bsub HM489 growth: inconclusive; Sfp gel opt: 4.5%; Sfp SAR2: inconclusive; HSD17B4 counter: -4.8%; ALDH1A1 counter: 4.82µM*

What do the screens show for `COc1ccnc(NC(=S)N2CCN(c3cccc(Cl)c3Cl)CC2)c1`?
NTMT1 inhibitor: inconclusive; Sfp PPTase inh: 5.91µM*; Bsub HM489 growth: 5.91µM*; Sfp gel opt: 7.94µM*; Sfp inh gel: inconclusive; Sfp SAR2: 1.02µM*; hGST A1-1 inh: -0.5%; HSD17B4 counter: 0.2%; ALDH1A1 counter: 3.83µM*

Results for COc1cccc(NC(=S)N2CCN(c3ccc(C(F)(F)F)cc3[N+](=O)[O-])CC2)n1 ?
NTMT1 inhibitor: inconclusive; Sfp PPTase inh: inconclusive; Bsub HM489 growth: inconclusive; Sfp gel opt: 31.6µM*; Sfp SAR2: 1.45µM*; HSD17B4 counter: -14.4%; ALDH1A1 counter: 1.52µM*

How did Cc1ccc(Cn2c(CO)cnc2SCC(=O)NCc2ccccc2Cl)cc1 do in these assays?
GALK inh: 5.1%; TSG101-PTAP inh: inactive; SKOV3 invasion: -6.6%; GPR32 ag: 2.7; B2AR arrestin ag: inactive

What do the screens show for `CCN(CC)c1cc(C)c2cc(NC(=O)c3ccc(F)cc3Cl)ccc2n1`?
GALK inh: -1.6%; NTMT1 inhibitor: 0.5%; TSG101-PTAP inh: inactive; SKOV3 invasion: inconclusive; GPR32 ag: 18.1; B2AR arrestin ag: inactive
